# In PubChem BioAssay (NCI):
# This is part of a sample that, as a whole, favours compounds with a hit. Of some 79,000 tested, about 15% had one in any assay. A number with no mark means an inactive call. Calls of active or inactive are those of the source. No stated cut-off is given here; in the data, active means growth inhibition above about 70%; inactive means the rest.
# What was measured:
# [1] = NCI Yeast Anticancer Drug Screen. Data for the mec2-1 strain (AID 157); conditions: S. cerevisiae mec2-1 strain, stronger effect = higher value
# In short: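 Yeast mec2-1 mutant treated with compound. Readout: growth inhibition vs vehicle controls.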
# [2] = NCI Yeast Anticancer Drug Screen. Data for the rad14 strain (AID 159);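 further: 0% = growth of vehicle-treated control cultures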; conditions: S. cerevisiae rad14 strain growth inhibition, stronger effect = higher value
# In short: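 Here, inhibition of yeast growth was measured after compound exposure, using a strain with a genetic defect in DNA damage repair and vehicle-treated cultures as the reference.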
# [3] = NCI Yeast Anticancer Drug Screen. Data for the sgs1 mgt1 strain (AID 161);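 further: 0% = growth of cultures given vehicle only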; conditions: S. cerevisiae sgs1 mgt1 strain, stronger effect = higher value
# In short: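 Genetically altered yeast, compound exposure, growth inhibition relative to vehicle.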
# [4] = NCI Yeast Anticancer Drug Screen. Data for the CLN2oe strain (AID 163);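 further: 0% = growth of vehicle-only control cultures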; conditions: S. cerevisiae CLN2oe strain, stronger effect = higher value
# In short: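 Read-out: yeast growth inhibition, expressed relative to vehicle-only controls. The strain bears an engineered cell-cycle alteration.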
# [5] = NCI Yeast Anticancer Drug Screen. Data for the cln2 rad14 strain (AID 165);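 further: 0% = growth equal to vehicle treated cultures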; conditions: S. cerevisiae cln2 rad14 strain, stronger effect = higher value
# In short: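 cln2 rad14 yeast strain; compound exposure; growth inhibition read vs vehicle controls.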
# [6] = NCI Yeast Anticancer Drug Screen. Data for the bub3 strain (AID 167); conditions: S. cerevisiae bub3 mutant strain, stronger effect = higher value
# In short: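 Whole-cell yeast assay. The mutant strain was incubated with compounds, and growth inhibition was determined by comparison with vehicle-treated cells.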
# [7] = NCI Yeast Anticancer Drug Screen. Data for the wt2 strain (AID 169);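 further: 0% = growth of vehicle-treated yeast cultures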; conditions: S. cerevisiae wt2 strain growth inhibition, stronger effect = higher value
# In short: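 Read-out: growth inhibition versus vehicle-treated control cultures after compound exposure of the yeast strain.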
# [8] = NCI Yeast Anticancer Drug Screen. Data for the mlh1 strain (AID 171);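 further: 0% = growth of vehicle-treated control cultures of the same strain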; conditions: S. cerevisiae mlh1 strain growth inhibition, stronger effect = higher value
# In short: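 Read-out: growth inhibition versus vehicle controls. Strain: engineered yeast with a defined DNA repair or cell cycle defect, compound-treated.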
# [9] = NCI Yeast Anticancer Drug Screen. Data for the sgs1 strain (AID 173);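 further: 0% = growth of vehicle-only control cultures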; conditions: S. cerevisiae sgs1 mutant, stronger effect = higher value
# In short: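 Read-out: yeast growth inhibition relative to vehicle controls, following compound exposure of a strain with a defined DNA repair/cell cycle alteration.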
# [10] = NCI Yeast Anticancer Drug Screen. Data for the mlh1 rad18 strain (AID 175); conditions: S. cerevisiae mlh1 rad18 strain growth inhibition, stronger effect = higher value
# In short: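 Yeast w/ defined DNA-repair lesions; compound exposure; growth vs vehicle controls → % inhibition.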
# [11] = NCI Yeast Anticancer Drug Screen. Data for the rad18 strain (AID 177); conditions: S. cerevisiae rad18 mutant growth inhibition, stronger effect = higher value
# In short: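 Readout: growth inhibition vs vehicle controls. Cells: genetically altered yeast strain, DNA repair defect.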
# [12] = NCI Yeast Anticancer Drug Screen. Data for the rad52 strain (AID 147);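 further: 0% = growth of vehicle-treated control cultures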; conditions: S. cerevisiae rad52 mutant growth inhibition, stronger effect = higher value
# In short: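 Read-out: growth inhibition versus vehicle-treated controls. Cells were a DNA repair-deficient yeast strain treated with compounds.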
# [13] = NCI Yeast Anticancer Drug Screen. Data for the wt1 strain (AID 149);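 further: 0% = growth of vehicle-treated wt1 cultures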; conditions: S. cerevisiae wt1 strain (SPY 50644) growth inhibition, stronger effect = higher value
# In short: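 Measured: growth of wt1 yeast under compound versus vehicle treatment, reported as inhibition.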
# [14] = NCI Yeast Anticancer Drug Screen. Data for the rad50EPP+ strain (AID 151);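 further: 0% = growth of vehicle-treated control cultures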; conditions: S. cerevisiae rad50 mutant strain, stronger effect = higher value
# In short: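 Growth inhibition read against vehicle controls in rad50EPP+ yeast, a strain altered in DNA damage repair, after compound exposure.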
# [15] = NCI Yeast Anticancer Drug Screen. Data for the mgt1 strain (AID 153); conditions: S. cerevisiae mgt1 mutant growth inhibition, stronger effect = higher value
# In short: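 mgt1 yeast grown with test compound; read-out is growth inhibition versus vehicle-treated cultures.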
# [16] = NCI Yeast Anticancer Drug Screen. Data for the rad50 strain (AID 155);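 further: 0% = growth of vehicle-only cultures of the same strain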; conditions: S. cerevisiae rad50 strain growth inhibition, stronger effect = higher value
# In short: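 Growth of the mutant yeast was measured after compound exposure and referenced to vehicle-treated cultures.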
# [17] = at 5.0 µM (retest, dose inferred, filed as 0.5)
# [18] = at 50.0 µM (retest, dose inferred, filed as 5.0)
compound,measurement,setting,value
O=S(=O)(c1cccc(C(F)(F)F)c1)N1c2ccccc2-n2cccc2C1c1cccnc1 (stereo unspecified),growth inhibition,[1]; [17],31%
same,growth inhibition,[1]; at 11.0 µM,56%
same,growth inhibition,[1]; at 33.0 µM,92% (active)
same,growth inhibition,[1]; [18],97% (active)
same,growth inhibition,[1]; at 50.0 µM,94.8% (active)
same,growth inhibition,[1]; at 100.0 µM,89% (active)
same,growth inhibition,[2]; at 1.2 µM,-51%
same,growth inhibition,[2]; at 3.7 µM,-17%
same,growth inhibition,[2]; at 11.0 µM,73% (active)
same,growth inhibition,[2]; at 33.0 µM,94% (active)
same,growth inhibition,[2]; at 100.0 µM,89% (active)
same,growth inhibition,[3]; [17],18%
same,growth inhibition,[3]; [18],98% (active)
same,growth inhibition,[3]; at 50.0 µM,96.8% (active)
same,growth inhibition,[4]; at 1.2 µM,-16%
same,growth inhibition,[4]; at 3.7 µM,-19%
same,growth inhibition,[4]; at 11.0 µM,74% (active)
same,growth inhibition,[4]; at 33.0 µM,94% (active)
same,growth inhibition,[4]; at 100.0 µM,90% (active)
same,growth inhibition,[5]; [17],22%
same,growth inhibition,[5]; [18],96% (active)
same,growth inhibition,[5]; at 50.0 µM,93.9% (active)
same,growth inhibition,[6]; at 1.2 µM,-27%
same,growth inhibition,[6]; at 3.7 µM,1%
same,growth inhibition,[6]; [17],25%
same,growth inhibition,[6]; at 11.0 µM,62%
same,growth inhibition,[6]; at 33.0 µM,94% (active)
same,growth inhibition,[6]; [18],96% (active)
same,growth inhibition,[6]; at 50.0 µM,94.7% (active)
same,growth inhibition,[6]; at 100.0 µM,90% (active)
same,growth inhibition,[7]; at 1.2 µM,-23%
same,growth inhibition,[7]; at 3.7 µM,-41%
same,growth inhibition,[7]; at 11.0 µM,60%
same,growth inhibition,[7]; at 33.0 µM,93% (active)
same,growth inhibition,[7]; at 100.0 µM,91% (active)
same,growth inhibition,[8]; at 1.2 µM,-43%
same,growth inhibition,[8]; at 3.7 µM,-15%
same,growth inhibition,[8]; at 11.0 µM,70% (active)
same,growth inhibition,[8]; at 33.0 µM,93% (active)
same,growth inhibition,[8]; at 100.0 µM,88% (active)
same,growth inhibition,[9]; at 1.2 µM,-40%
same,growth inhibition,[9]; at 3.7 µM,-21%
same,growth inhibition,[9]; at 11.0 µM,73% (active)
same,growth inhibition,[9]; at 33.0 µM,92% (active)
same,growth inhibition,[9]; at 100.0 µM,89% (active)
same,growth inhibition,[10]; [17],34%
same,growth inhibition,[10]; [18],96% (active)
same,growth inhibition,[10]; at 50.0 µM,95.5% (active)
same,growth inhibition,[11]; at 1.2 µM,-7%
same,growth inhibition,[11]; at 3.7 µM,7%
same,growth inhibition,[11]; at 11.0 µM,85% (active)
same,growth inhibition,[11]; at 33.0 µM,93% (active)
same,growth inhibition,[11]; at 100.0 µM,89% (active)
O=C(NCCNCCNC(=O)c1cc(-c2ccccc2)nc2ccccc12)c1cc(-c2ccccc2)nc2ccccc12,growth inhibition,[12]; at 1.2 µM,-3%
same,growth inhibition,[12]; at 3.7 µM,-3%
same,growth inhibition,[12]; at 11.0 µM,-3%
same,growth inhibition,[12]; at 33.0 µM,-5%
same,growth inhibition,[12]; at 100.0 µM,41%
same,growth inhibition,[13]; at 1.2 µM,-2%
same,growth inhibition,[13]; at 3.7 µM,-2%
same,growth inhibition,[13]; at 11.0 µM,-3%
same,growth inhibition,[13]; at 33.0 µM,-2%
same,growth inhibition,[13]; at 100.0 µM,6%
same,growth inhibition,[14]; at 1.2 µM,-1%
same,growth inhibition,[14]; at 3.7 µM,2%
same,growth inhibition,[14]; at 11.0 µM,3%
same,growth inhibition,[14]; at 33.0 µM,9%
same,growth inhibition,[14]; at 100.0 µM,9%
same,growth inhibition,[15]; at 1.2 µM,-2%
same,growth inhibition,[15]; at 3.7 µM,-1%
same,growth inhibition,[15]; at 11.0 µM,-2%
same,growth inhibition,[15]; at 33.0 µM,0%
same,growth inhibition,[15]; at 100.0 µM,1%
same,growth inhibition,[16]; at 1.2 µM,-3%
same,growth inhibition,[16]; at 3.7 µM,-2%
same,growth inhibition,[16]; [17],-11%
same,growth inhibition,[16]; at 11.0 µM,-4%
same,growth inhibition,[16]; at 33.0 µM,-2%
same,growth inhibition,[16]; [18],28%
same,growth inhibition,[16]; at 50.0 µM,31.6%
same,growth inhibition,[16]; at 100.0 µM,1%
same,growth inhibition,[1]; at 1.2 µM,-3%
same,growth inhibition,[1]; at 3.7 µM,-3%
same,growth inhibition,[1]; [17],-11%
same,growth inhibition,[1]; at 11.0 µM,-1%
same,growth inhibition,[1]; at 33.0 µM,-2%
same,growth inhibition,[1]; [18],40%
same,growth inhibition,[1]; at 50.0 µM,96.3% (active)
same,growth inhibition,[1]; at 100.0 µM,5%
same,growth inhibition,[2]; at 1.2 µM,-3%
same,growth inhibition,[2]; at 3.7 µM,-1%
same,growth inhibition,[2]; at 11.0 µM,-2%
same,growth inhibition,[2]; at 33.0 µM,4%
same,growth inhibition,[2]; at 100.0 µM,4%
same,growth inhibition,[3]; [17],9%
same,growth inhibition,[3]; [18],7%
same,growth inhibition,[3]; at 50.0 µM,21.6%
same,growth inhibition,[4]; at 1.2 µM,-2%
same,growth inhibition,[4]; at 3.7 µM,-2%
same,growth inhibition,[4]; at 11.0 µM,-3%
same,growth inhibition,[4]; at 33.0 µM,-5%
same,growth inhibition,[4]; at 100.0 µM,45%
same,growth inhibition,[5]; [17],-4%
same,growth inhibition,[5]; [18],45%
same,growth inhibition,[5]; at 50.0 µM,90.3% (active)
same,growth inhibition,[6]; at 1.2 µM,-2%
same,growth inhibition,[6]; at 3.7 µM,-1%
same,growth inhibition,[6]; [17],2%
same,growth inhibition,[6]; at 11.0 µM,-1%
same,growth inhibition,[6]; at 33.0 µM,-5%
same,growth inhibition,[6]; [18],58%
same,growth inhibition,[6]; at 50.0 µM,97.8% (active)
same,growth inhibition,[6]; at 100.0 µM,-2%
same,growth inhibition,[7]; at 1.2 µM,-2%
same,growth inhibition,[7]; at 3.7 µM,-2%
same,growth inhibition,[7]; at 11.0 µM,-1%
same,growth inhibition,[7]; at 33.0 µM,-2%
same,growth inhibition,[7]; at 100.0 µM,4%
same,growth inhibition,[8]; at 1.2 µM,-2%
same,growth inhibition,[8]; at 3.7 µM,1%
same,growth inhibition,[8]; at 11.0 µM,-2%
same,growth inhibition,[8]; at 33.0 µM,-2%
same,growth inhibition,[8]; at 100.0 µM,-1%
same,growth inhibition,[9]; at 1.2 µM,-2%
same,growth inhibition,[9]; at 3.7 µM,0%
same,growth inhibition,[9]; at 11.0 µM,0%
same,growth inhibition,[9]; at 33.0 µM,0%
same,growth inhibition,[9]; at 100.0 µM,22%
same,growth inhibition,[10]; [17],7%
same,growth inhibition,[10]; [18],66%
same,growth inhibition,[10]; at 50.0 µM,50.6%
same,growth inhibition,[11]; at 1.2 µM,-3%
same,growth inhibition,[11]; at 3.7 µM,-4%
same,growth inhibition,[11]; at 11.0 µM,-3%
same,growth inhibition,[11]; at 33.0 µM,-2%
same,growth inhibition,[11]; at 100.0 µM,-1%
